Common to all, as to assay: glycan array binding signal (z-score within array); higher = stronger binding
Holding throughout (details): glycan notation: IUPAC condensed, linker removed

The target in one experiment is Gal4S(b1-4)GlcNAc. In a few lines:
(§1)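 The Consortium for Functional Glycomics database supplied 3228 glycan arrays, of which those lacking an available protein sequence were dropped. The binding signal, a within-array Z-score, was averaged across arrays of the same protein sequence and across linkers. Negative scores can be read as non-binding.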

Experiment [1] concerns the target GalNAc3S(b1-4)[Fuc(a1-3)]GlcNAc. The method in brief: as §1
The target of experiment [2] is GlcNAc(b1-2)[GlcNAc(b1-4)]Man(a1-3)[GlcNAc(b1-2)Man(a1-6)]Man(b1-4)GlcNAc(b1-4)GlcNAc. The method in brief: as §1
Experiment [3] has as its target GlcNAc(b1-2)[GlcNAc(b1-4)]Man(a1-3)[GlcNAc(b1-4)][GlcNAc(b1-2)Man(a1-6)]Man(b1-4)GlcNAc(b1-4)GlcNAc. In a few lines:
as §1

Experiment [4] has as its target GlcNAc(b1-2)[GlcNAc(b1-4)]Man(a1-3)[GlcNAc(b1-4)][GlcNAc(b1-2)[GlcNAc(b1-6)]Man(a1-6)]Man(b1-4)GlcNAc(b1-4)GlcNAc. The method in brief:
as §1

Experiment [5] concerns the target GlcNAc(b1-2)[GlcNAc(b1-4)]Man(a1-3)[GlcNAc(b1-4)][GlcNAc(b1-2)[GlcNAc(b1-6)]Man(a1-6)]Man(b1-4)GlcNAc(b1-4)[Fuc(a1-6)]GlcNAc. In a few lines:
as §1

The target in experiment [6] is GlcNAc(b1-3)Gal(b1-4)GlcNAc(b1-2)[GlcNAc(b1-3)Gal(b1-4)GlcNAc(b1-6)]Man(a1-6)[GlcNAc(b1-3)Gal(b1-4)GlcNAc(b1-2)Man(a1-3)]Man(b1-4)GlcNAc(b1-4)GlcNAc. In a few lines:
as §1

The target of experiment [7] is GlcNAc(b1-3)Gal(b1-4)GlcNAc(b1-3)Gal(b1-4)GlcNAc(b1-2)[GlcNAc(b1-3)Gal(b1-4)GlcNAc(b1-3)Gal(b1-4)GlcNAc(b1-6)]Man(a1-6)[GlcNAc(b1-3)Gal(b1-4)GlcNAc(b1-3)Gal(b1-4)GlcNAc(b1-2)Man(a1-3)]Man(b1-4)GlcNAc(b1-4)[Fuc(a1-6)]GlcNAc. The method in brief: as §1
For experiment [8], the target named is GlcNAc(b1-4)GlcNAc(b1-4)GlcNAc. In a few lines:
as §1

Experiment [9] deals with Kdn(a2-3)Gal(b1-4)[Fuc(a1-3)]GlcNAc. The method in brief: as §1
In experiment [10] the target is Man(a1-2)Man(a1-6)[Man(a1-3)]Man(a1-6)[Man(a1-2)Man(a1-2)Man(a1-3)]Man. In a few lines:
as §1

Experiment [11] has as its target Man(a1-3)[Man(a1-6)]Man(a1-6)[Man(a1-3)]Man. The method in brief:
as §1

Experiment [12] deals with Neu5Ac(a2-3)Gal(b1-3)GlcNAc(b1-3)GalNAc. The method in brief:
as §1

In experiment [13] the target is Neu5Ac(a2-3)Gal(b1-3)[Fuc(a1-4)]GlcNAc(b1-3)Gal(b1-3)[Fuc(a1-4)]GlcNAc. In a few lines: as §1
Experiment [14] addresses Neu5Ac(a2-3)Gal(b1-4)GlcNAc(b1-2)[Neu5Ac(a2-3)Gal(b1-4)GlcNAc(b1-4)]Man(a1-3)[GlcNAc(b1-4)][Neu5Ac(a2-3)Gal(b1-4)GlcNAc(b1-2)[Neu5Ac(a2-3)Gal(b1-4)GlcNAc(b1-6)]Man(a1-6)]Man(b1-4)GlcNAc(b1-4)GlcNAc. In a few lines:
as §1

The target in experiment [15] is Neu5Ac(a2-3)Gal(b1-4)[Fuc(a1-3)]GlcNAc(b1-3)GalNAc. In a few lines:
as §1

The target in the next experiment is Neu5Ac(a2-3)GalNAc. The method in brief: as §1
Experiment [16] has as its target Neu5Ac(a2-3)[GalNAc(b1-4)]Gal(b1-4)Glc. The method in brief: as §1
Experiment [17] addresses Neu5Ac(a2-6)Gal(b1-4)GlcNAc(b1-2)Man(a1-3)[GlcNAc(b1-4)][Neu5Ac(a2-6)Gal(b1-4)GlcNAc(b1-2)Man(a1-6)]Man(b1-4)GlcNAc(b1-4)GlcNAc. The method in brief:
as §1

The target in experiment [18] is Neu5Ac(a2-6)Gal(b1-4)GlcNAc(b1-2)[Neu5Ac(a2-6)Gal(b1-4)GlcNAc(b1-4)]Man(a1-3)[GlcNAc(b1-4)][Neu5Ac(a2-6)Gal(b1-4)GlcNAc(b1-4)Man(a1-6)]Man(b1-4)GlcNAc(b1-4)GlcNAc. The method in brief: as §1
Experiment [19] has as its target Neu5Ac(a2-6)Gal(b1-4)GlcNAc(b1-3)Gal(b1-4)GlcNAc(b1-2)Man(a1-3)[Neu5Ac(a2-6)Gal(b1-4)GlcNAc(b1-3)Gal(b1-4)GlcNAc(b1-2)Man(a1-6)]GalNAc. In a few lines:
as §1

Experiment [20] addresses Neu5Ac(a2-6)Gal(b1-4)GlcNAc(b1-3)Gal(b1-4)GlcNAc(b1-3)Gal(b1-4)GlcNAc. The method in brief: as §1
Experiment [21] concerns the target Neu5Ac(a2-6)Gal(b1-4)GlcNAc(b1-3)GalNAc. The method in brief:
as §1

Experiment [22] has as its target Neu5Ac(b2-6)Gal(b1-4)GlcNAc. The method in brief: as §1

Shown is part of a subset that was picked to be rich in the strongest signals.

B1: SP8524D-bot-399-27-399 (Bacteroides ovatus) (protein)
chain: DAKYDTLDTHAYIEEALSSTSQKVTVQATGESFTTLNVHLSNLSSTDNHYKLVTDQSVLDTYNHINGTGYIMLPKDYYTLPETITVKAGQYAADALSIALKAFSQEMMKSGESYALPVKLVLQDGSISPMENTGTFVILAESIIEFSAPMFVGAPSLKANKFTESPETYSQYTIEVRFQVANTADRDRAVFKNGGDDANFILLRFEDPQSDNENYKAHSLVQIVGRNRLYLNPSNSFKPNEWQHLALVCDGSNYRLYINGVDSGVLSIPTGATTFSDVNWFCLGDDSYSRWGNCKILMSEARIWSVVRSASQIQNNMTQVSPKSVGLEAYWRFNEGQGNVFEDATGKGHTLTTSATPTWIDGILSTDKSTEWK
Consider B1, for which the “glycan array binding signal (z-score)” value with Gal4S(b1-4)GlcNAc amounted to 0.045; in [1], 0.563; in experiment [2], 16.1; in experiment [3], 8.43; in experiment [4], 12.1; in experiment [5], 2.04. For the same molecule, the “glycan array binding signal (z-score)” value in experiment [6] was 0.455; in experiment [7], 1.11; in experiment [8], -0.187; in experiment [9], 0.119; in experiment [10] it was -0.455; in experiment [11], 0.159. Further, the “glycan array binding signal (z-score)” value is -0.628 in experiment [12]; 0.014 in [13]; -0.648 in [14]; 0.96 in experiment [15]; -0.038 in the experiment with Neu5Ac(a2-3)GalNAc; 0 in experiment [16]. Further, the “glycan array binding signal (z-score)” value in [17] is 0.589; in [18], 0.44; in experiment [19], 0.437; in experiment [20] it was -0.075; in experiment [21] it was -0.138; in experiment [22] it was -0.048.

The values above are taken from the supplement of paper PMC8728848.
